The values that follow come from PMC7862700, “An all-to-all approach to the identification of sequence-specific readers for epigenetic DNA modifications on cytosine”.

Common to all, as to test: DAPPL (digital affinity profiling via proximity ligation, sequencing); 10 mM Tris-HCl pH 7.5, 50 mM NaCl, 1 mM DTT, 4% glycerol, room temperature, 30 min; GST-TFs on glutathione beads, 16-mer random dsDNA library, 0.1% formaldehyde crosslink after washing; high values mean tight binding
Conditions in all cases: protein: recombinant; tags: N-terminal GST; dsDNA, one strand shown

One test addresses T1, FLI1 (Homo sapiens, UniProt Q01543 1-452).
T1 sequence: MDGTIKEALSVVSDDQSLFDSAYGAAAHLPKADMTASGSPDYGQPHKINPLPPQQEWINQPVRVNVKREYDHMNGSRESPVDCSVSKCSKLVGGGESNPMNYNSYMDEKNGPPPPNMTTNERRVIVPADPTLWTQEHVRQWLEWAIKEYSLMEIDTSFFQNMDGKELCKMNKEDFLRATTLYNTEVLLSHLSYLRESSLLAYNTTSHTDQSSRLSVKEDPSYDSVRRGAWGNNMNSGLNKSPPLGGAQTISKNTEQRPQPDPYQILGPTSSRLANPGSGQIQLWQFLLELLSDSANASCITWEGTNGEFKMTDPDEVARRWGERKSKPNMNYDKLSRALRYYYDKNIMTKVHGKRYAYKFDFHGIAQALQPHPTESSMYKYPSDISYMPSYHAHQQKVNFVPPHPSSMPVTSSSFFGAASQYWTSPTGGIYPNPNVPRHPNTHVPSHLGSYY
In a few lines: (§1)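 After expression in yeast as GST fusions, human transcription factors were bound to glutathione beads, DNA-barcoded and mixed with a tag-only sample. The pools were incubated with 200 nmole of a 16-mer random double-stranded DNA library in Tris/NaCl/DTT/glycerol buffer (30 min, room temperature), washed and crosslinked with 0.1% formaldehyde. Proximity ligation with BsaI/T4 ligase ran for 1 h at 37 °C, before PCR amplification and sequencing on an Illumina NextSeq500. Binding signal is a hexamer's read frequency for a factor divided by its frequency for the tag-only sample.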

Another test deals with T2, ELK1 (Homo sapiens, UniProt P19419 1-428).
T2 sequence: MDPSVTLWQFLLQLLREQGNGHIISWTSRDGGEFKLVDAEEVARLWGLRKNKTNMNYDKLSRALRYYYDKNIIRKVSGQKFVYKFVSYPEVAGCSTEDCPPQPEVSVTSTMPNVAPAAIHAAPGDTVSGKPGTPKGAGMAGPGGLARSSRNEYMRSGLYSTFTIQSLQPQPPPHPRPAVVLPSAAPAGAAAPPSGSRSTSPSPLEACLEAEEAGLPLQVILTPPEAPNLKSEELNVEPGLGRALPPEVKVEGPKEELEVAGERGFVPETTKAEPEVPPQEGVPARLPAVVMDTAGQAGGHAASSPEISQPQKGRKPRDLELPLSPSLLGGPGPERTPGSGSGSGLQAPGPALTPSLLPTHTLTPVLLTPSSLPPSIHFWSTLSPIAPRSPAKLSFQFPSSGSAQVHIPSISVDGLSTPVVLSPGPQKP
The method in brief:
as §1

The next test has as its target T3, GABPA (Homo sapiens, UniProt Q06546 1-454).
T3 sequence: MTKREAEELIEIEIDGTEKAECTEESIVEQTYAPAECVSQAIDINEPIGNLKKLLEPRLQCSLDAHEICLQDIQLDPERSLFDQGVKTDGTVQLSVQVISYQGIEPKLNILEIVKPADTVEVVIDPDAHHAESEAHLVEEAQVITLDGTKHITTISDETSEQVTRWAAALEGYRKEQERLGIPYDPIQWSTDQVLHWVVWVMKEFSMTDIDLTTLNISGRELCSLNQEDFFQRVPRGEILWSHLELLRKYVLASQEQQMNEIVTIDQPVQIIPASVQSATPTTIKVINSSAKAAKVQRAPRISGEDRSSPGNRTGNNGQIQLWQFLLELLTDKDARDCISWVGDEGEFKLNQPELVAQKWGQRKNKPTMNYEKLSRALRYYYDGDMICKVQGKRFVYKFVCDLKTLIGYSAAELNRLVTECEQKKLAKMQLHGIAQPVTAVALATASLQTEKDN
The method in brief: as §1

Another test concerns the target T4, ERG (Homo sapiens, UniProt P11308 1-479).
T4 sequence: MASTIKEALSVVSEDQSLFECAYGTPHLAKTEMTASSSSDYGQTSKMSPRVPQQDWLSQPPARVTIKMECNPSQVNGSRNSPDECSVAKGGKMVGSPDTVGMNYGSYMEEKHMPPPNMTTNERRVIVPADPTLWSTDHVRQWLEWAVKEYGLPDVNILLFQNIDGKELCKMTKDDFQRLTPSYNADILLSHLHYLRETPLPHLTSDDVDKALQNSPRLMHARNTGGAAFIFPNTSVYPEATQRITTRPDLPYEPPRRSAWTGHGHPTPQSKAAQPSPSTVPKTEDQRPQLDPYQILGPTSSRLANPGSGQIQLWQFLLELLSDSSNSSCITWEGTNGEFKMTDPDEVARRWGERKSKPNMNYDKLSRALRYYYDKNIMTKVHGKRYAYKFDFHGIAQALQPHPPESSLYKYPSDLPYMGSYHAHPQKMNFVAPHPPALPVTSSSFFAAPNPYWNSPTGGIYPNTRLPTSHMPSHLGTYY
In a few lines: as §1

Another test addresses ELF1 (Homo sapiens, UniProt P32519 1-619). In a few lines:
as §1

For a further test, the target named is T5, EHF (Homo sapiens, UniProt Q9NZC4 1-300).
T5 sequence: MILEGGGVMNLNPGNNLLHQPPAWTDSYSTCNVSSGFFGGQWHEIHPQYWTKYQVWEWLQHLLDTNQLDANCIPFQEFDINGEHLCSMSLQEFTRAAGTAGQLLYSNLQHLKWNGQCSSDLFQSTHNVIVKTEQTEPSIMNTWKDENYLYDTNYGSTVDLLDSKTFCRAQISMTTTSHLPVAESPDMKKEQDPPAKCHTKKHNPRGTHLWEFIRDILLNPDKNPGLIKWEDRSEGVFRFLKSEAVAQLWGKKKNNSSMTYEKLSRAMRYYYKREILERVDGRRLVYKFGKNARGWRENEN
In a few lines: as §1

For the next test, the target named is SPI1 (Homo sapiens, UniProt P17947 1-270). In a few lines:
as §1

The target in the next test is SPIB (Homo sapiens, UniProt Q01892 1-262). The method in brief: as §1
A further test addresses T6, ELK3 (Homo sapiens, UniProt P41970 1-407).
T6 sequence: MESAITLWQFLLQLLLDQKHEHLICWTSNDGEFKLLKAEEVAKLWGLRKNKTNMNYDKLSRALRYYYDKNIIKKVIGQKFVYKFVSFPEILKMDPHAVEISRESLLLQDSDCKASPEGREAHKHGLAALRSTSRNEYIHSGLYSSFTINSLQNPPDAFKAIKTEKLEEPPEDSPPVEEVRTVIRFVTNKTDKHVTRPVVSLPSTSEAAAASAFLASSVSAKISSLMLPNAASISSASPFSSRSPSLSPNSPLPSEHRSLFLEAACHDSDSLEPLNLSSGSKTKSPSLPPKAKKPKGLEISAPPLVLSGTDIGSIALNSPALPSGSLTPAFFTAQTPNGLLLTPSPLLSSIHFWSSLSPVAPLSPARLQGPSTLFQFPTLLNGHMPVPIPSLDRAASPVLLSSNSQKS
The method in brief:
as §1

Sequence of SPIB (Q01892 whole entry): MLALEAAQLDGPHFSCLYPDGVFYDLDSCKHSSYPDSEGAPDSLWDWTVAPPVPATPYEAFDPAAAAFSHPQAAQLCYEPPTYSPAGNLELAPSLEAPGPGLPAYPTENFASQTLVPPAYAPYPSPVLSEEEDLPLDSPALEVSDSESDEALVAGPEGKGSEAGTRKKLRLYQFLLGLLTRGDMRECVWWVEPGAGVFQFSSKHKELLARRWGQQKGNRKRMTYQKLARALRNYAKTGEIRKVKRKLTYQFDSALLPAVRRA
Sequence of ELF1 (P32519 whole entry): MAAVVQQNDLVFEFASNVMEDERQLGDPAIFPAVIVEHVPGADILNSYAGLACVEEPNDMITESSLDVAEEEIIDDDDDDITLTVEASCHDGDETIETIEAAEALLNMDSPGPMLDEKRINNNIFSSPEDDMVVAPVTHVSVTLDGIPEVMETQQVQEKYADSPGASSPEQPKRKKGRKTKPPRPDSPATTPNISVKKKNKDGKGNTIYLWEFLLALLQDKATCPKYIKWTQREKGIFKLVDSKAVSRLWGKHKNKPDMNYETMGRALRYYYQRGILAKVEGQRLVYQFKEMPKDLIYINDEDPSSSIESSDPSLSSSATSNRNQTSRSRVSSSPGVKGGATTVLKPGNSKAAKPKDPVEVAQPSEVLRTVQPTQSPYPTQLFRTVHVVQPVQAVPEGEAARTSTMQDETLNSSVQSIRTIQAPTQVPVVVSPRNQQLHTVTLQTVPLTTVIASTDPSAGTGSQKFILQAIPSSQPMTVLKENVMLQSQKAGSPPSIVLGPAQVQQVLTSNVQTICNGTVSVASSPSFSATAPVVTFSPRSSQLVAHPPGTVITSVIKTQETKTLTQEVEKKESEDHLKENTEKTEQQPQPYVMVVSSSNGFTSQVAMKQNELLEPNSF

GGTCTA: the binding signal is 1.12 fold enrichment (6-mer frequency, TF over GST control) with FLI1; 1.05 fold enrichment (6-mer frequency, TF over GST control) with ELK1; 1.06 fold enrichment (6-mer frequency, TF over GST control) in the test with GABPA; 1.08 fold enrichment (6-mer frequency, TF over GST control) with ERG; 1.05 fold enrichment (6-mer frequency, TF over GST control) with ELF1; 1.23 fold enrichment (6-mer frequency, TF over GST control) in the test with EHF. Further, the binding signal in the test with SPI1 is 1.02 fold enrichment (6-mer frequency, TF over GST control); with SPIB, 1.05 fold enrichment (6-mer frequency, TF over GST control); with ELK3 it was 1.24 fold enrichment (6-mer frequency, TF over GST control).

Take ATTAGG: the binding signal in the test with FLI1 is 1.06 fold enrichment (6-mer frequency, TF over GST control); with ELK1 it was 1.06 fold enrichment (6-mer frequency, TF over GST control); with GABPA, 1.1 fold enrichment (6-mer frequency, TF over GST control); with ERG, 1.05 fold enrichment (6-mer frequency, TF over GST control); with ELF1, 1.06 fold enrichment (6-mer frequency, TF over GST control); in the test with EHF, 1.1 fold enrichment (6-mer frequency, TF over GST control). Moreover, the binding signal in the test with SPI1 is 1.07 fold enrichment (6-mer frequency, TF over GST control); with SPIB, 1.06 fold enrichment (6-mer frequency, TF over GST control); with ELK3 it was 1.1 fold enrichment (6-mer frequency, TF over GST control).

Regarding TTCCCT, the binding signal with FLI1 was 1.81 fold enrichment (6-mer frequency, TF over GST control); with ELK1 it was 1.67 fold enrichment (6-mer frequency, TF over GST control); with GABPA, 1.72 fold enrichment (6-mer frequency, TF over GST control); with ERG it was 1.72 fold enrichment (6-mer frequency, TF over GST control); with ELF1, 1.68 fold enrichment (6-mer frequency, TF over GST control); with EHF, 1.68 fold enrichment (6-mer frequency, TF over GST control). Moreover, the binding signal with SPI1 was 2.23 fold enrichment (6-mer frequency, TF over GST control); with SPIB, 1.9 fold enrichment (6-mer frequency, TF over GST control); with ELK3 it was 1.8 fold enrichment (6-mer frequency, TF over GST control).

For CCCCGC, the binding signal was 1.12 fold enrichment (6-mer frequency, TF over GST control) in the test with FLI1; 1.19 fold enrichment (6-mer frequency, TF over GST control) in the test with ELK1; 1.2 fold enrichment (6-mer frequency, TF over GST control) with GABPA; 1.19 fold enrichment (6-mer frequency, TF over GST control) with ERG; 1.27 fold enrichment (6-mer frequency, TF over GST control) with ELF1; 1.26 fold enrichment (6-mer frequency, TF over GST control) with EHF. The binding signal with SPI1 is 1.11 fold enrichment (6-mer frequency, TF over GST control); with SPIB it was 1.19 fold enrichment (6-mer frequency, TF over GST control); in the test with ELK3, 1.06 fold enrichment (6-mer frequency, TF over GST control).

In the case of TTCATA, the binding signal with FLI1 was 1.17 fold enrichment (6-mer frequency, TF over GST control); in the test with ELK1, 1.16 fold enrichment (6-mer frequency, TF over GST control); with GABPA it was 1.18 fold enrichment (6-mer frequency, TF over GST control); with ERG, 1.11 fold enrichment (6-mer frequency, TF over GST control); in the test with ELF1, 1.19 fold enrichment (6-mer frequency, TF over GST control); in the test with EHF, 1.18 fold enrichment (6-mer frequency, TF over GST control). Moreover, the binding signal in the test with SPI1 is 1.18 fold enrichment (6-mer frequency, TF over GST control); in the test with SPIB, 1.23 fold enrichment (6-mer frequency, TF over GST control); with ELK3, 1.16 fold enrichment (6-mer frequency, TF over GST control).

Take GAAACG: the binding signal with FLI1 is 1.17 fold enrichment (6-mer frequency, TF over GST control); with ELK1, 1.26 fold enrichment (6-mer frequency, TF over GST control); in the test with GABPA, 1.2 fold enrichment (6-mer frequency, TF over GST control); in the test with ERG, 1.38 fold enrichment (6-mer frequency, TF over GST control); with ELF1, 1.18 fold enrichment (6-mer frequency, TF over GST control); in the test with EHF, 1.19 fold enrichment (6-mer frequency, TF over GST control). The binding signal was 1.17 fold enrichment (6-mer frequency, TF over GST control) with SPI1; 1.25 fold enrichment (6-mer frequency, TF over GST control) in the test with SPIB; 1.27 fold enrichment (6-mer frequency, TF over GST control) in the test with ELK3.

Regarding CAATTG, the binding signal with FLI1 is 1.32 fold enrichment (6-mer frequency, TF over GST control); in the test with ELK1, 1.19 fold enrichment (6-mer frequency, TF over GST control); with GABPA, 1.26 fold enrichment (6-mer frequency, TF over GST control); with ERG, 1.14 fold enrichment (6-mer frequency, TF over GST control); with ELF1 it was 1.28 fold enrichment (6-mer frequency, TF over GST control); with EHF, 1.27 fold enrichment (6-mer frequency, TF over GST control). Also, the binding signal in the test with SPI1 was 1.25 fold enrichment (6-mer frequency, TF over GST control); in the test with SPIB, 1.16 fold enrichment (6-mer frequency, TF over GST control); with ELK3 it was 1.23 fold enrichment (6-mer frequency, TF over GST control).

In the case of TGACAC, the binding signal is 1.13 fold enrichment (6-mer frequency, TF over GST control) with FLI1; 1.27 fold enrichment (6-mer frequency, TF over GST control) with ELK1; 1.07 fold enrichment (6-mer frequency, TF over GST control) with GABPA; 1.2 fold enrichment (6-mer frequency, TF over GST control) with ERG; 1.17 fold enrichment (6-mer frequency, TF over GST control) with ELF1; 1.15 fold enrichment (6-mer frequency, TF over GST control) with EHF. Also, the binding signal with SPI1 is 1.13 fold enrichment (6-mer frequency, TF over GST control); with SPIB it was 1.11 fold enrichment (6-mer frequency, TF over GST control); with ELK3, 1.22 fold enrichment (6-mer frequency, TF over GST control).
